Bioassay records: PubChem, National Center for Advancing Translational Sciences (NCATS)
Shown are actives, neighbours in structure and some others; about 7.8% of the full set was active somewhere.
Vaccinia Venus: vaccinia inhibition (Venus reporter) | actives 0.46% (n = 330,000) | Potency, µM (top dose mostly 36.5 µM), for inactives: at the highest dose activity change, negative = inhibition, hits mostly inhibitors | Vaccinia virus Venus reporter expression, fluorescence | AID 720580; calls by dose curve; tested in A549 cells; further: potency means the concentration at half of the fitted maximal effect; nearly all actives have a fitted effect of over 30% in size
HCMV antiviral: inhibitors of human cytomegalovirus | actives 4.5% (n = 410,000) | HFF cells, HCMV-luciferase reporter, 72 h; active compounds read low | activity change, negative = inhibition, % at 57.5 µM; in the data active means activity change below about -60%; inconclusive means no clear call, values can overlap the other calls; inactive means above about -39%
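Two compound doses tested in HFFs infected with HCMV-luciferase, MOI 1 PFU/cell, 72 h at 37C. Lysate luminescence read with OneGlo; data normalized against buffer-only and 10uM Salinomycin inhibitor controls.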
LASV entry inh: Lassa virus entry inhibition | AID 540256 | Lassa virus pseudotype entry inhibition, cell reporter | Potency, µM (series often up to 37.9 µM), without a hit: top-dose activity change, negative = inhibition, actives largely listed as inhibitors | actives 1.2% (n = 300,000); calls by dose curve; tested in HEK293 cells; further: potency means the concentration at half of the fitted maximal effect; nearly all actives have a fitted effect of over 50% in size
VACV mCherry inh: inhibitors of vaccinia virus infection (mCherry reporter signal); Vaccinia virus mCherry reporter infection, fluorescence; Potency, µM (doses to about 36.5 µM), inactives show top-dose activity change, negative = inhibition, usual class: inhibitors; actives 0.63% (n = 310,000); calls by dose curve; tested in A549 cells; further: potency means the concentration at half of the fitted maximal effect; nearly all actives have a fitted effect of over 35% in size
HCV inh: HCV inhibition | Potency, µM (top dose mostly 41.8 µM), without a hit: top-dose activity change, negative = inhibition, most hits filed as inhibitors | actives 3.4% (n = 340,000) | AID 651820 | Huh7.5.1 HCVcc-Cre infection, luciferase reporter, 44 h; active means well fitted inhibition curve with a large enough effect; inconclusive means small, poorly fitted or top-dose-only effect, or another doubt; inactive means no such curve, though single readings can be large or run the other way; further: potency means the concentration at half of the fitted maximal effect
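Whole-lifecycle infectious HCVcc-Cre system; cells 1,000/well, compound then virus (~0.5 moi) added 4 h after plating, 44 h culture. Luciferase read 15 sec following 15 min substrate incubation, room temp.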
Marburg entry inh: inhibitors of Marburg virus binding or cell entry | Marburg virus pseudotyped entry inhibition, cell reporter | Potency, µM (highest dose often 37.8 µM), without a hit: at the top dose activity change, negative = inhibition, most hits filed as inhibitors | actives 1.8% (n = 300,000); calls by dose curve; tested in HEK293 cells; further: potency means the concentration at half of the fitted maximal effect
Numbers without * were called inactive; [ ] = another dose, or the depositor's remark. On the % scale 0 is the no-effect control and ±100 the full control effect.

Screening Cc1ccc2cccc(O)c2n1 returned Vaccinia Venus -4% and VACV mCherry inh -6%.
For Cc1ccccc1NC(=O)c1ccc([N+](=O)[O-])o1 the results were Vaccinia Venus -20%, HCMV antiviral -13, LASV entry inh -18%, VACV mCherry inh -27%, HCV inh inconclusive and Marburg entry inh inconclusive.
COc1ccc(NS(=O)(=O)c2cccc(C(=O)NNC(=O)c3cc(C)oc3C)c2)cc1 was read as Vaccinia Venus -12%, HCMV antiviral -101*, LASV entry inh -13%, VACV mCherry inh -13%, HCV inh -7% and Marburg entry inh -16%.
`CC1CCN(C(=O)C2CCCN(S(=O)(=O)c3cccc4nsnc34)C2)CC1` (centres undefined) gave Vaccinia Venus -8%, HCMV antiviral -28, LASV entry inh 14%[46.1 µM], VACV mCherry inh inactive, HCV inh -7% and Marburg entry inh 13%[46.1 µM].
Screening COc1ccc(CCC(=O)N/N=C(\C)c2ccc3c(c2)OCO3)cc1 returned Vaccinia Venus -9%, HCMV antiviral 32, LASV entry inh 0.35µM*, VACV mCherry inh inactive, HCV inh -21% and Marburg entry inh 13%.
For COc1ccc(CCN2C(=O)c3[nH]nc(-c4ccccc4O)c3C2c2ccccc2)cc1 (centres undefined) the results were Vaccinia Venus -28%, HCMV antiviral -22, LASV entry inh inconclusive, VACV mCherry inh -29% and Marburg entry inh -29%[46.1 µM].
COC(=O)C1=C(C)NC(C)=C(C(=O)OC)C(N2C(=O)CCC2=O)C1 (centres undefined) was read as HCMV antiviral -85*.
Screening O=C1C(=O)N(Cc2cccnc2)[C@@H](c2ccccn2)/C1=C(/O)c1ccc(F)cc1 returned Marburg entry inh 22%.
Screening CC(C)=CCC/C(C)=C/CO/N=C1\C[C@@H](O)[C@@H](O)[C@@H]2[C@@H]3C(=O)N(Cc4ccc5c(c4)OCO5)C(=O)[C@@H]3CC[C@@H]12 returned Marburg entry inh -17%[14.2 µM].
For O=C(COc1ccc(F)cc1)Nc1ccccc1OCc1cc(=O)n2ccccc2n1 the results were Vaccinia Venus -11%, HCMV antiviral 53, LASV entry inh 9%[46.1 µM] and VACV mCherry inh inactive.
Screening CS(=O)(=O)c1ccc(C2=C(c3ccccc3)C(=O)OC2)cc1 returned Vaccinia Venus -12%, HCMV antiviral 3, VACV mCherry inh -2% and HCV inh 7.1µM*.
Screening OC[C@H]1O[C@@H](n2cnc3cncnc32)[C@H](O)[C@@H]1O returned Vaccinia Venus inconclusive, LASV entry inh inconclusive, VACV mCherry inh 13µM* and Marburg entry inh inconclusive.
COc1ccc(CCNC2CC(=O)N(CCc3ccccc3)C2=O)cc1OC (centres undefined) was read as Vaccinia Venus -15%, HCMV antiviral 9, LASV entry inh 4%, VACV mCherry inh -19%, HCV inh 5% and Marburg entry inh -4%.
Screening O=C(NCCCN1CCN(c2ccc(F)cc2)CC1)c1ccc2nc(Cc3ccccc3)oc2c1 returned Vaccinia Venus -27%, HCMV antiviral inconclusive, LASV entry inh -16%[46.1 µM] and VACV mCherry inh -25%.
COC(=O)c1sccc1NC(=O)c1cccc(F)c1 was read as Vaccinia Venus -5%, HCMV antiviral 23, LASV entry inh -17%[46.1 µM], VACV mCherry inh -12%, HCV inh -28% and Marburg entry inh 5%[46.1 µM].
Screening C=C(C)CSc1nc2sc3c(c2c(=O)n1Cc1ccccc1)CC(C)(CC)OC3 (centres undefined) returned Vaccinia Venus -5%, HCMV antiviral -1, LASV entry inh -18%[46.1 µM] and VACV mCherry inh -9%.
COC(=O)c1cc2sc(C)cc2n1Cc1ccc(Br)cc1F was read as Vaccinia Venus -11%, HCMV antiviral 23, VACV mCherry inh -3% and Marburg entry inh 7%[46.1 µM].
For Cc1ccc2nc(NC(=O)c3cccs3)sc2c1 the results were Vaccinia Venus inconclusive, HCMV antiviral 14, LASV entry inh 2.5µM*, VACV mCherry inh -11%, HCV inh -3% and Marburg entry inh 3.2µM*.
CCOc1ccc(-c2cc3nc(C4CCN(C(=O)OC(C)(C)C)CC4)c(C(=O)Nc4ccc(C)c(F)c4)cn3n2)cc1 was read as Vaccinia Venus -12%, HCMV antiviral -93*, LASV entry inh 18%[46.1 µM], VACV mCherry inh -8% and Marburg entry inh inconclusive.
Screening CCSc1nnc2c(n1)[nH]c1c(C)cccc12 returned Vaccinia Venus inconclusive, HCMV antiviral inconclusive, LASV entry inh -11%, VACV mCherry inh inconclusive, HCV inh 32µM* and Marburg entry inh inconclusive.
`Cc1ccc(NC(=O)CSc2nc3ccccc3c3nc4ccccc4n23)cc1` gave HCMV antiviral -87*, LASV entry inh inconclusive, HCV inh inconclusive and Marburg entry inh 6.5µM*.
`COC(=O)c1cc(S(=O)(=O)N2CCN(c3ccccc3)CC2)c[nH]1` gave Vaccinia Venus -12%, HCMV antiviral -6, VACV mCherry inh -8% and HCV inh 1%.
`COc1cc2ccccc2cc1C(=O)OCC(=O)Nc1ccc(Br)cc1` gave Vaccinia Venus -8% and VACV mCherry inh -12%.
Screening Cc1ccc(Nc2nc(N/N=C\c3ccc4c(c3)OCO4)nc(N3CCOCC3)n2)cc1 returned Vaccinia Venus inconclusive, HCMV antiviral inconclusive, LASV entry inh inconclusive, VACV mCherry inh inconclusive, HCV inh 11µM* and Marburg entry inh inconclusive.
Screening O=C1/C(=C/c2cccnc2)SC(=S)N1CCc1ccccc1 returned HCMV antiviral -71* and HCV inh 13%.
CC(C)(C)C(=O)/C(=C/c1ccc(Cl)cc1)n1cncn1 was read as HCMV antiviral -102* and HCV inh inconclusive.
`COc1cccc(-n2c(C)nc3c(cnn3-c3ccc(C)c(C)c3)c2=O)c1` gave Vaccinia Venus -17%, HCMV antiviral 12, LASV entry inh 1%[46.1 µM], VACV mCherry inh -14% and Marburg entry inh inconclusive.
`COCCNC(=O)/C(=C/c1ccccc1Cl)c1ccccc1` gave Vaccinia Venus -29%, HCMV antiviral -77*, LASV entry inh inconclusive, VACV mCherry inh inactive, HCV inh -1% and Marburg entry inh 3%.
For Cc1cc(C)c(C#N)c(SCCS(=O)(=O)c2ccc(C(C)(C)C)cc2)n1 the results were Vaccinia Venus 4.5µM*, HCMV antiviral inconclusive, LASV entry inh -13%, VACV mCherry inh 3.5µM*, HCV inh inconclusive and Marburg entry inh inconclusive.
